A short description of experiment [1]: qHTS profiling of the MIPE4 collection as inhibitors of Plasmodium falciparum (DD2) proliferation (AID 743345; call rule not given here). To be noted: P. falciparum Dd2 in erythrocytes, SYBR Green DNA, 72 h; at 28.5 µM (top of the series) unless noted. The gist of the method:
(§1)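 Parasite DNA was quantified by SYBR Green I fluorescence (ex 485, em 535 nm) after overnight lysis in saponin/Triton buffer at room temperature. Cultures at 0.3% parasitemia and 2.5% hematocrit were first exposed to compound for 72 h at 37 C; signals were normalised to artemisinin (0.29 uM) and vehicle wells.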

A short description of experiment [2]: qHTS profiling of the MIPE4 collection as inhibitors of Plasmodium falciparum (DD2) proliferation (Rep 2) (AID 743346; call rule not given here). The settings on record: P. falciparum Dd2 in erythrocytes, SYBR Green DNA, 72 h; at 28.5 µM (top of the series) unless noted. The gist of the method:
as §1

Experiment [3] can be described thus: qHTS profiling of the MIPE4 collection as inhibitors of Plasmodium falciparum (HB3) proliferation (AID 743347; call rule not given here;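 further: plate controls were DMSO vehicle wells for no effect and artemisinin wells for full effect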). To be noted: P. falciparum HB3 in erythrocytes, SYBR Green DNA, 72 h; at 28.5 µM (top of the series) unless noted. The gist of the method:
as §1

A short description of experiment [4]: High-throughput drug toxicity screening in the BPDCN cell line Gen2.2 (AID 1224824; call rule not given here;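 further: cells exposed to compounds for 48 h before reading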). To be noted: Gen2.2 BPDCN cells; at 45.8 µM (top of the series) unless noted. An outline of the steps: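 Gen2.2, 500 cells/well, phenol red-free RPMI/10% FBS/Pen-Strep; 48 h cpd, 37 °C/5% CO2; CTG lum, 15 min RT. Norm: DMSO = 100%, bortezomib 9.2 uM final = 0%.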
Experiment [5] can be described thus: High-throughput drug toxicity screening in the BPDCN cell line Cal-1 (AID 1224825; call rule not given here). To be noted: Cal-1 BPDCN cell viability, qHTS; at 45.8 µM (top of the series) unless noted. The gist of the method:
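CellTiter-Glo luminescence after 48 h compound exposure; percent activity scaled with DMSO as 100% and bortezomib (9.2 uM final) as 0%. Cal-1 cells seeded at 500/well in RPMI, 10% FBS, no phenol red.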

Experiment [6] in a line: qHTS assay for measurement of the activity of small molecule inhibitors on Zika virus induced Caspase-3 activity in human iPSC derived neural progenitor cells (hNPCs) (AID 1224857). Further: % of control where 0% means no effect; nearly all actives have a fitted effect of over 65% in size. The gist of the method: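 Values are percent inhibition of virus-induced caspase-3/7 signal, scaled between uninfected cells and ZIKV-infected cells. Infection used 2 FFU/cell for 6 h after 1 h compound exposure.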

The nature of experiment [7]: qHTS assay for measurement of the activity of small molecule inhibitors on Zika virus induced Caspase-3 activity in human astrocytoma cells (AID 1224859).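 Further: plate controls were ZIKV-infected untreated cells for no effect and uninfected cells for full effect.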 The gist of the method: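 Compound added 1 h pre-infection; ZIKV 2 FFU/cell on SNB-19 cells, 6 h, 37 C/5% CO2. Caspase-Glo 3/7 luminescence; values as % inhibition of ZIKV-induced caspase activity.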
Experiment [8] is described as follows: qHTS Screen of the MIPE 4.0 Collection Against Ewings Sarcoma (RDES) (AID 1259252). Further: nearly all actives have a fitted effect of over 35% in size. Further: potency means the concentration at half of the fitted maximal effect. An outline of the steps:
(§2)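 Log-phase cells in RPMI with 5% FBS attached for 4 h, then received compounds as a titration for 48 h at 37C, 5% CO2. Viability was read by CellTiter-Glo luminescence and normalized to DMSO and no-cell wells.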

The nature of experiment [9]: qHTS Screen of the MIPE 4.0 Collection Against Ewings Sarcoma (TC71) (AID 1259253). Further: nearly all actives have a fitted effect of over 40% in size. Further: potency means the concentration at half of the fitted maximal effect. An outline of the steps:
as §2

Experiment [10] in a line: qHTS Screen of the MIPE 4.0 Collection Against Ewings Sarcoma (EW8) (AID 1259255). Further: nearly all actives have a fitted effect of over 35% in size. Further: potency means the concentration at half of the fitted maximal effect.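 On viability: 100% = DMSO-treated cells and 0% = medium-only wells without cells.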 The gist of the method:
as §2

Inconclusive results are not listed. Calls of active or inactive are those of the source. Unless noted, the call rests on the fitted dose curve; in most records, active means well fitted inhibition curve with a large enough effect; inconclusive means small, poorly fitted or top-dose-only effect; inactive means no such curve, though single readings can be large or run the other way.

For `COc1cc(C)c(C=CC(C)=CC=CC(C)=CC(=O)O)c(C)c1C`, in experiment [1], the parasite growth remaining, % of DMSO control (lower = more inhibition) was determined as 115%. In experiment [2], the parasite growth, % of control (lower = inhibition) worked out at 85.9%. Moreover, the growth, % of control in experiment [3] came to 83.1%. Also, the cell viability, % of control (lower = more cytotoxic) in [4] was 336%. Further, in [5], the viability (% of control) stood at 94.9%. Moreover, the Potency entry in experiment [6], in experiment [7], in experiment [8], in experiment [9] and in experiment [10] was “inactive” throughout.

`C=CC[C@@H]1C=C(C)C[C@H](C)C[C@H](OC)[C@H]2O[C@@](O)(C(=O)C(=O)N3CCCC[C@H]3C(=O)O[C@H](C(C)=C[C@@H]3CC[C@H](O)[C@H](OC)C3)[C@@H](C)[C@@H](O)CC1=O)[C@@H](C)C[C@@H]2OC`: in experiment [1], the parasite growth remaining, % of DMSO control (lower = more inhibition) turned out to be 8.99%. In [2], the parasite growth, % of control (lower = inhibition) worked out at 10.3%. This compound yielded a growth, % of control in experiment [3] of 44.7%. Besides, the cell viability, % of control (lower = more cytotoxic) in [4] was 17.2%. Besides, the viability (% of control) in experiment [5] was determined as 44.2%. For the same compound, the Potency result in [6] and in experiment [7] was “inactive” each time. Besides, the Potency is 2640 nM (active) in experiment [8], 1870 nM (active) in [9] and 1660 nM (active) in [10].

For the compound `CC(=O)N[C@@H]1[C@H](O[C@@H]2c3ccc(c(Cl)c3)Oc3cc4cc(c3O[C@H]3O[C@H](CO)[C@@H](O)[C@H](O)[C@H]3NC(=O)CCCCCCCC(C)C)Oc3ccc(cc3Cl)C[C@H]3NC(=O)[C@H](N)c5ccc(O)c(c5)Oc5cc(O)cc(c5)[C@H](NC3=O)C(=O)N[C@H]4C(=O)N[C@H]3C(=O)N[C@@H]2C(=O)N[C@@H](C(=O)O)c2cc(O)cc(O[C@H]4O[C@H](CO)[C@@H](O)[C@H](O)[C@H]4O)c2-c2cc3ccc2O)O[C@H](CO)[C@@H](O)[C@@H]1O`, the parasite growth remaining, % of DMSO control (lower = more inhibition) in experiment [1] was 99.1%. Besides, in experiment [2], the parasite growth, % of control (lower = inhibition) was 159%. For the same compound, in [3], the growth, % of control amounted to 675%. In addition, in experiment [4], the cell viability, % of control (lower = more cytotoxic) was found to be 82.7%. Besides, the viability (% of control) in experiment [5] came out at 104%. Also, the Potency entry in experiment [6], in [7], in experiment [8], in [9] and in experiment [10] was “inactive” each time.

As for `CN1CCCN(C(=O)c2cccc(-c3ccc(C=C4C(=O)Nc5ccc(Cl)cc54)o3)c2)CC1`, the parasite growth remaining, % of DMSO control (lower = more inhibition) in experiment [1] came out at 5.68%. Also, in [2], the parasite growth, % of control (lower = inhibition) was 6.52%. Further, the growth, % of control in experiment [3] stood at 4.36%. In addition, in experiment [4], the cell viability, % of control (lower = more cytotoxic) turned out to be 9.19%. In [5], the viability (% of control) stood at 2.05%. Further, the Potency entry in [6] and in experiment [7] was “inactive” throughout. The Potency was 20900 nM (active) in experiment [8], 16600 nM (active) in experiment [9] and 10500 nM (active) in [10].

In the case of `COc1ccnc2[nH]cc(C(=O)C(=O)N3CCN(C(=O)c4ccccc4)C[C@@H]3C)c12`, the parasite growth remaining, % of DMSO control (lower = more inhibition) in experiment [1] worked out at 98%. Besides, the parasite growth, % of control (lower = inhibition) in [2] is 86.4%. In experiment [3], this compound came in with a growth, % of control of 99.1%. In addition, in experiment [4], the cell viability, % of control (lower = more cytotoxic) was found to be 172%. For the same compound, in experiment [5], the viability (% of control) came to 119%. The Potency entry in experiment [6], in experiment [7], in experiment [8] and in [10] was “inactive” throughout. Moreover, the Potency in [9] is 2640 nM (active).

Turning to `CCOC(=O)[C@H](CCc1ccccc1)N[C@@H](C)C(=O)N1[C@@H](C(=O)O)C[C@H]2CCC[C@@H]21`, the parasite growth remaining, % of DMSO control (lower = more inhibition) in experiment [1] is 9.73%. Besides, in experiment [2], the parasite growth, % of control (lower = inhibition) stood at 14.6%. Moreover, the growth, % of control in experiment [3] was 4.34%. Also, in [4], the cell viability, % of control (lower = more cytotoxic) is 7.77%. In experiment [5], the viability (% of control) was found to be 4.82%. Moreover, the Potency entry in [6] and in experiment [7] was “inactive” each time. The Potency was 5260 nM (active) in experiment [8], 14800 nM (active) in experiment [9] and 18700 nM (active) in experiment [10].

As to `CC[C@@]1([C@@H]2O[C@@H]([C@H]3O[C@@](O)(CO)[C@H](C)C[C@H]3C)C[C@H]2C)CC[C@H]([C@]2(C)CC[C@]3(C[C@H](O)[C@@H](C)[C@@H]([C@@H](C)[C@@H](OC)[C@H](C)C(=O)O)O3)O2)O1`, the parasite growth remaining, % of DMSO control (lower = more inhibition) in experiment [1] turned out to be 5.25% [at 9.64 µM]. Further, the parasite growth, % of control (lower = inhibition) in experiment [2] was 9.17% [at 9.64 µM]. The compound further showed a growth, % of control in [3] of 3.89% [at 9.64 µM]. Besides, the cell viability, % of control (lower = more cytotoxic) in experiment [4] was 27.8% [at 23.2 µM]. In addition, the viability (% of control) in experiment [5] amounted to 65.7% [at 23.2 µM]. For the same compound, the Potency result in experiment [6] and in experiment [7] was “inactive” in each case. For the same compound, the values for the Potency in experiment [8], in [9] and in experiment [10] were 257 nM (active), 257 nM (active) and 162 nM (active), respectively.

These data come from PubChem BioAssay (NCATS).
